Test [1] in a line: inhibitors of TNFa-induced NFkB p65 translocation, primary screen, imaging, HUVEC, MLSMR starter and 10KST1 sets (AID 438).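 For inhibition: signal is the nuclear over cytoplasmic p65 intensity ratio per well.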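 Note: compound added about 3h40 before a 20 min TNFalpha stimulation.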 The following applies: HUVEC TNFa-induced p65 nuclear translocation; cell count: measured here: nuclei count (cytotoxicity indicator), at 2.08 µM; inhibition: at 2 µM, stronger effect = higher value, 0% TNFa-plus-vehicle, 100% no-TNFa wells.
The nature of test [2]: inhibitors of mutant huntingtin aggregation, primary screen, imaging, exon1htt(103Q)mCFP cells, high-content imaging (AID 483;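 active = visual image review flags a hit and inhibition of aggregation exceeds 20%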;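 note: compound exposure lasted 3 days before fixation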;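 for nuclei count: percent of the per-plate median nuclei count of sample wells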). The following applies: exon1htt(103Q)mCFP cell line, aggregate imaging, at 2 µM; inhibition of aggregation: stronger effect = higher value; nuclei count: measured here: cell count, toxicity.
Test [3] can be described thus: inhibitors of E-selectin induction by TNFa, primary screen, imaging, HUVEC, immunofluorescence, MLSMR starter and 10KST1 sets (AID 487;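 active = visually confirmed hit in the image check and inhibition above 20%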;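 for inhibition: signal is fraction of cell area covered by stained E-selectin grains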;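 for nuclei count: 100% = median nuclei count of all wells on the same plate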). The following applies: HUVEC TNFalpha-induced E-selectin immunofluorescence imaging, at 2 µM; inhibition: stronger effect = higher value; nuclei count: measured here: cell number, toxicity.
For test [4], the target named is Voltage-gated potassium channel subunit beta-2 (Rattus norvegicus) (UniProt P62483). Kind of test: KvBeta enzyme negative modulators, primary screen, biochemical, NADPH fluorescence (AID 622;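 active = fluorescence slope higher than the sample average by over 3 SD, cut at about -0.22 in these data, passing the limit was not always enough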;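 note: slope of raw intensity against log time taken from 70 to 1610 s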). Conditions: recombinant KvBeta, 4-cyanobenzaldehyde reduction, at 10 µM, stronger effect = higher value.
For test [5] the target is unchanged. Briefly: KvBeta positive modulators, primary screen, biochemical, NADPH fluorescence (AID 623;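 active = NADPH fluorescence slope more negative than the mean of all samples by about 3 SD, 99.7% confidence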;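 note: fluorescence intensity change per second fitted from 20 to 320 s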). The following applies: Recombinant KvBeta, NADPH fluorescence decrease slope, 10 min; at 10 µM; stronger effect = lower value.
Test [6] deals with Alpha-2C adrenergic receptor (Homo sapiens) (UniProt P18825). Briefly: modulators of alpha2C/GIRK thallium flux, primary screen, cell-based, HEK293 alpha2C/GIRK1/2 (AID 624;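 active = fluorescence slope after compound addition differing from the mean of all screened samples at 99.7% confidence, in either direction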;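 note: slope of fluorescence ratio to pre-addition baseline per second over 15 to 24 s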). The following applies: thallium flux BTC fluorescence, at 10 µM, actives lie on both sides.
Test [7] is described as follows: inhibitors of Sendai virus-induced IRF3 signaling, primary screen, TLR/RLR signaling modifier project, cell-based, Sendai virus stimulus, luciferase, 10K MLSCN set (AID 602276;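 active = inhibition at or above 50% at 10 µM; inactive = inhibition below 50%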;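 note: firefly luciferase from ISG56 promoter only with Renilla not read in this screen; 0% = Sendai virus plus DMSO and 100% = medium plus DMSO without virus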). The following applies: HEK293 RL24 IRF3 luciferase reporter, at 10 µM, stronger effect = higher value. In general terms: Reporter assays use an easily measured gene product as a stand-in for the process of interest.

Test [8] can be described thus: inhibitors of poly I:C-induced TLR3 signaling, primary screen, cell-based, poly I:C stimulus, luciferase, 10K MLSCN set (AID 602277;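 active = inhibition of the reporter signal at or above 50%; inactive = inhibition below 50%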). The following applies: HEK293-TLR3 RL24 IRF3 luciferase reporter, at 10 µM, stronger effect = higher value.

Active and inactive are the calls of the source.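 Rule for the calls, unless noted: active = inhibition above 20% together with a positive visual image hit; inconclusive = visual image hit but inhibition not above 20%; inactive = no visual image hit.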

Chain of Alpha-2C adrenergic receptor (Homo sapiens) (P18825 whole entry, looked up): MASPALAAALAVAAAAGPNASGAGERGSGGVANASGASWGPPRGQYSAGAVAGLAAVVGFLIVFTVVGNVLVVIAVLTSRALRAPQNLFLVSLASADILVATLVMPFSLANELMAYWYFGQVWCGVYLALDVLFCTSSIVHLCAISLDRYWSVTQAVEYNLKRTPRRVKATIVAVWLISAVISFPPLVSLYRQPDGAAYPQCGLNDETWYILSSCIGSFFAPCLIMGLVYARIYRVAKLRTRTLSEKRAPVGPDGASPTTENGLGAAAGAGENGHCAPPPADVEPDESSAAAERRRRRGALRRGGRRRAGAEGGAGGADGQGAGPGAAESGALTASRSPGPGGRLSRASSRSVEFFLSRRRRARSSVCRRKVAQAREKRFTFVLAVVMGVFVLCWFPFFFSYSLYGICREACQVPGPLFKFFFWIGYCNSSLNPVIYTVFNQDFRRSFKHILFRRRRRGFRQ
Chain of Voltage-gated potassium channel subunit beta-2 (Rattus norvegicus) (P62483 whole entry, looked up): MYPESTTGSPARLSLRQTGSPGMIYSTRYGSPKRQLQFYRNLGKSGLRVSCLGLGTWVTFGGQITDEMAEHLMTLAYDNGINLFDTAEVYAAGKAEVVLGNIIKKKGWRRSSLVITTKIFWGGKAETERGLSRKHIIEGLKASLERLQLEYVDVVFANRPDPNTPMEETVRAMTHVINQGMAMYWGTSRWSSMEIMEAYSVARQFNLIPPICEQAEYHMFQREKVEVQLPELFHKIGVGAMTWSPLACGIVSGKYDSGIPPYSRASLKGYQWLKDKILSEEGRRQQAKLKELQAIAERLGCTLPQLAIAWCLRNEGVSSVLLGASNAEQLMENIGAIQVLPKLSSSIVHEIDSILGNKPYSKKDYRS

By inhibition is commonly meant the relative decrease from the control value, in per cent. Turning to `COc1ccc(-c2ccc(-c3noc(-c4ccccc4)n3)c(OC)n2)cc1`, the cell count in test [1] turned out to be 359. For the same compound, the inhibition was 1.8% (inactive) in test [1], 5% (inactive) in test [3], -7.23% (inactive) in test [7] and -29.4% (inactive) in test [8]. In test [2], the inhibition of aggregation is -12.7% (inactive). Also, the nuclei count was 84.2% in test [2] and 88.8% in test [3]. The fluorescence slope in test [4] was -0.0356 (inactive). Also, the NADPH fluorescence slope in test [5] was -4.5e-06 (inactive). In test [6], the slope is 0.0074 (inactive).
Take `CCSc1nnc(-c2cccs2)o1`: the cell count in test [1] worked out at 413. The inhibition was -4.5% (inactive) in test [1], 21.6% (inactive) in test [3], -21.5% (inactive) in test [7] and -57.7% (inactive) in test [8]. Besides, the inhibition of aggregation in test [2] is -4.3% (inactive). Also, the nuclei count was 110% in test [2] and 111% in test [3]. Also, the fluorescence slope in test [4] is -0.369 (inactive). For the same compound, in test [5], the NADPH fluorescence slope was -4.4e-05 (inactive). Also, the slope in test [6] is 0.00573 (inactive).
For `CN(C)S(=O)(=O)c1ccc(Oc2ccc(S(=O)(=O)N(C)C)cc2)cc1`, the cell count in test [1] is 273. Moreover, the inhibition is -4.4% (inactive) in test [1], 8.2% (inactive) in test [3], -5.78% (inactive) in test [7] and -20.3% (inactive) in test [8]. In test [2], the inhibition of aggregation is -0.5% (inactive). Besides, the nuclei count in test [2] was 89.3%; in test [3], 80.6%. For the same compound, the fluorescence slope in test [4] was -0.42 (inactive). Further, the NADPH fluorescence slope in test [5] was 3.1e-05 (inactive). Further, in test [6], the slope is 0.00921 (inactive).
Turning to `Clc1cc2c(c(Cn3cnc4ccccc43)c1)OCOC2`, the cell count in test [1] stood at 566. In addition, the inhibition is 7.5% (inactive) in test [1], 4.1% (inactive) in test [3], 7.15% (inactive) in test [7] and -9.55% (inactive) in test [8]. Besides, the inhibition of aggregation in test [2] was 11.8% (inactive). Further, the nuclei count turned out to be 77.2% in test [2] and 89.8% in test [3]. Further, the fluorescence slope in test [4] is -0.595 (inactive). Further, in test [5], the NADPH fluorescence slope is -3e-05 (inactive). Besides, the slope in test [6] was 0.00307 (inactive).
Turning to `N#Cc1c(NCc2ccccc2)ccnc1NCc1cccnc1`, the cell count in test [1] worked out at 720. In addition, the inhibition in test [1] was 2.9% (inactive); in test [3] it was 67.5% (active); in test [7] it was -0.363% (inactive); in test [8], -44.8% (inactive). In test [2], the inhibition of aggregation is -8.3% (inactive). The nuclei count in test [2] is 104%; in test [3], 80.8%. In test [4], the fluorescence slope is -0.288 (inactive). In test [5], the NADPH fluorescence slope is -6.2e-05 (inactive). Also, the slope in test [6] was 0.00541 (inactive).
`C=CCn1c2ccccc2c2nnc(SCC(=O)NC(C(=O)OC)C(C)C)nc21` (centres undefined): in test [1], the cell count is 787. Moreover, the inhibition in test [1] is -1.4% (inactive); in test [3], -83.9% (inactive); in test [7] it was 14.6% (inactive); in test [8], 27.7% (inactive). Moreover, in test [2], the inhibition of aggregation was 10.3% (inactive). The nuclei count in test [2] came to 104%; in test [3], 103%. The fluorescence slope in test [4] is -0.424 (inactive). Further, the NADPH fluorescence slope in test [5] was -0.000127 (inactive). Moreover, the slope in test [6] was 0.00508 (inactive).
As for `CCCOc1cccc(C(=O)N(Cc2ccco2)C2CCS(=O)(=O)C2)c1` (centres undefined), in test [1], the cell count was 378. Moreover, the inhibition in test [1] was 1.7% (inactive); in test [3] it was -94.2% (inactive); in test [7], 2.23% (inactive); in test [8] it was -2.97% (inactive). Further, the inhibition of aggregation in test [2] was -7.9% (inactive). In addition, the nuclei count in test [2] is 100%; in test [3] it was 112%. In addition, the fluorescence slope in test [4] was -0.442 (inactive). Also, in test [5], the NADPH fluorescence slope is -3.3e-05 (inactive). For the same compound, the slope in test [6] was 0.00536 (inactive).
In the case of `COc1cccc(NC(=O)C2CCCN(S(=O)(=O)c3cccc4cccnc34)C2)c1` (centres undefined), the cell count in test [1] turned out to be 604. For the same compound, the inhibition in test [1] is -1.7% (inactive); in test [3], -62.8% (inactive); in test [7], 2% (inactive); in test [8], 23.1% (inactive). Also, the inhibition of aggregation in test [2] is 25.4% (inactive). Besides, the values for the nuclei count in test [2] and in test [3] were 90.7% and 106%, respectively. The fluorescence slope in test [4] was -0.559 (inactive). Also, the NADPH fluorescence slope in test [5] is -2e-05 (inactive). For the same compound, in test [6], the slope was 0.00606 (inactive).
Regarding `COc1cc(NC(=O)C2C3C=CC(C3)C2C(=O)O)c(OC)cc1Cl` (centres undefined), the cell count in test [1] amounted to 406. Moreover, the inhibition in test [1] is 0.8% (inactive); in test [3] it was 19.6% (inactive); in test [7], -7.81% (inactive); in test [8], 20.2% (inactive). The inhibition of aggregation in test [2] is -31% (inactive). The nuclei count in test [2] worked out at 98.6%; in test [3], 90%. In test [4], the fluorescence slope is -0.49 (inactive). Besides, the NADPH fluorescence slope in test [5] is -6.5e-06 (inactive). The slope in test [6] was 0.00705 (inactive).

The record behind these values is PubChem BioAssay.
